The record followed here is PubChem BioAssay (NCI).

The panel holds about 83,000 compounds, 20% with a hit somewhere; the sample as a whole holds those more often.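 How to read the values: 0–100, growth inhibition (40 = 60% inhibited); 0, no net growth; -100 to 0, cell death (-40 = 40% of starting cells died; -100 = all dead).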 Unmarked numbers belong to inactive results. Active and inactive are the calls of the source. How the source made its calls: active means growth percent below 10; inactive means the rest.

For this test, the system named is SN12C renal. The test is described as follows: NCI-60 one-dose screen, 48 h (100 = growth as untreated, 0 = no growth, -100 = all killed). Particulars: 10 µM unless noted.
Consider `O=C(Nc1nc2ccccc2s1)Nc1ccccc1Cl`, for which the growth was 83.9%.

For `Cc1ccc(C(=O)Nc2cc(-n3ccnc3C)cc(C(F)(F)F)c2)cc1C#Cc1cnc2cccnn12`, the growth was -8.57% (active).

With `O=C(c1ccc(O)cc1)C1[C@H](c2ccc(Cl)cc2)[C@@H](c2ccccc2)NC12C(=O)Nc1ccccc12` (stereo partly drawn), the growth is -83.8% (active).

Take `COc1ccc(-c2nc3ccc(-c4nnc(SCC(=O)Nc5ccc(/C(C)=N\O)cc5)o4)cc3[nH]2)cc1`: the growth was 80.1%.

As for `C[C@H]1[C@@H](CC(=O)N[C@@H](Cc2coc3ccccc23)B(O)O)O[C@@H]2OC3(C)CC[C@H]4[C@H](C)CC[C@@H]1[C@@]24O3`, the growth is 6% (active).

Regarding `Cc1cc(C(NC(=O)C2CC3(CC(Nc4cccc5c4C(=O)N(C4CCC(=O)NC4=O)C5=O)C3)C2)c2ccc3c(c2)OC(F)(F)O3)c(O)c2ncccc12` (stereo not drawn), the growth is 14.1%.

As to `NC(=O)c1ccc(-c2ccc3ncnc(N4CCc5cc(F)c(Cl)cc54)c3c2)cn1`, the growth was 61.9%.

For the compound `CCN1C(=O)N(CC)C2NNC(Sc3c(C(=O)O)c4ccccc4n(CCC(C)C)c3=O)=NC21` (stereo not drawn), the growth was 16.3%.

Regarding `COc1ccc2[nH]c(O)c(N=Nc3nc(-c4ccc(Cl)cc4)cs3)c2c1`, the growth was -69.2% (active).

For the compound `CC[C@]12C=CCN3CC[C@@]4(c5ccc(OC)cc5N(C)[C@H]4[C@@](O)(C(=O)OC)[C@@H]1OC(=O)CCCC[P+](c1ccc(F)cc1)(c1ccc(F)cc1)c1ccc(F)cc1)[C@@H]32`, the growth is 10.6%.

With `COc1cccc(/C=C/c2nc3ccccc3c(=O)n2CC(=O)Nc2ccccc2)c1`, the growth is 17.6%.

Consider `O=C(c1ccc(Cl)cc1)C1[C@H](c2ccccc2Cl)[C@@H](c2ccccc2)NC12C(=O)Nc1ccc(Br)cc12` (stereo partly drawn), for which the growth is -83.9% (active).

For the compound `O=C(CSc1nnc(-c2ccc(-c3nc4ccc(Cl)cc4[nH]3)cc2)o1)Nc1ccc(Cl)cc1`, the growth was -11.6% (active).

In the case of `N#Cc1c(NC(=O)N2CCOCC2)n(-c2ccc(OC(F)(F)F)cc2)c2cc(F)ccc12`, the growth was 93.5%.

For `O=C(N/N=C/c1ccc(Cl)o1)c1[nH]c2ccc(Br)cc2c1-c1ccccc1`, the growth is -60.9% (active).

Take `CC1=C(C(=O)OCc2ccccc2)C(c2cccc3ccccc23)n2c(nc3ccccc32)N1` (stereo not drawn): the growth is 30.6%.

In the case of `CC1=NN(C2=NC(=O)C(CC(=O)Nc3ccccc3C(F)(F)F)S2)C(c2ccc(N(C)C)cc2)C1` (stereo not drawn), the growth was 46.5%.

Consider `CN1C(=O)C2(C(C#N)=C(c3ccc(Cl)cc3)Nc3c2c(-c2ccccc2)nn3-c2ccccc2)c2ccccc21` (stereo not drawn), for which the growth was 86.3%.

On to `O=[N+]([O-])c1cccc(-c2nnc3c(/C=C/c4ccc(F)cc4)nc4ccccc4n23)c1`, for which the growth was 88%.

In the case of `COC(=O)c1cc(C(C)=O)n2c3ccccc3c3ccccc3c12`, the growth is 75.6%.

For `CCCCCCCOc1ccc(S(=O)(=O)Nc2ccc(C)c(F)c2C(=O)O)cc1`, the growth was 94.9%.

Take `COc1ccc2[nH]cc(-c3cc4nc(-c5cn(C)c6ncc(Br)cc56)cc(N)n4n3)c2c1`: the growth was -83.2% (active).

For `COc1ccc2c(c1)N=c1c-2cc2c(O)[nH]c(=S)n2c1=O`, the growth is 35.6%.

Take `CC(C)C[C@H](NC(=O)[C@@H]1CCCCCCCCCCC(=O)N[C@@H](CC(=O)N2CCC[C@@H]2C2CCCC2)C(=O)N1)B(O)O`: the growth is -88.9% (active).

With `O=C1NC(=S)/C(=C/c2cn(-c3ccccc3)nc2-c2ccccc2)S1`, the growth was 16%.

For the compound `CN(C)C(=O)c1cc(-c2ccc3ncnc(N4CCc5cc(F)c(Cl)cc54)c3c2)cnc1N`, the growth is -9.32% (active).

Regarding `N#C/C(=C/c1ccc(Cl)cc1)c1nnc(NC(=O)c2ccc(-n3c(=O)[nH]c4ccccc4c3=O)cc2)s1`, the growth is 61.1%.

On to `COc1c(B(O)O)cc(F)cc1-c1nc2c(F)cc3[nH]ncc3c2c2c1CCCC2`, for which the growth was 17.2%.

`O=C(CSc1nc2sc3c(c2c(=O)n1-c1ccc(Cl)cc1)CCCC3)NNC(=O)c1ccc(Br)cc1`: the growth is 46%.

Turning to `CN(C)c1ccc(/C=C/c2n(Cc3ccc4ccccc4c3)c3ccccc3[n+]2Cc2ccc3ccccc3c2)cc1`, the growth was -80.5% (active).

In the case of `COc1ccc2[nH]c(=O)cc(-n3ncc(C(=O)/C=C/c4cc(OC)c(OC)c(OC)c4)c3C)c2c1`, the growth was 7.21% (active).

Regarding `COc1ccc(C(=O)C[n+]2cccc3c4ccccc4ccc32)cc1`, the growth is 17.4%.

As for `CN1CCc2c(sc3ncnc(N/N=C/c4cccc(Cl)c4Cl)c23)C1`, the growth is 10.3%.

`COc1ccc2[nH]c(O)c(N=Nc3nc(-c4ccccc4)cs3)c2c1`: the growth was 2.85% (active).

In the case of `COc1ccc(N=Nc2c(N)nn3c(N)c(C#N)c(-c4ccc(F)cc4)nc23)cc1`, the growth was 61.3%.

For `C=CCSc1nnc(-c2ccc(-c3nc4ccccc4[nH]3)cc2)o1`, the growth was 83.8%.

Consider `Cc1oc(-c2ccccc2)nc1CN[C@@H]1C[C@@H]2C[C@H]([C@H]1C)C2(C)C`, for which the growth was 10.1%.

Regarding `COc1ccc(NC2=C(I)C(=O)C(C)=C(C)C2=O)cc1`, the growth is 17%.
